Calls of active or inactive are those of the source. Unless noted, how the calls were made is not given here.
Legend:
[1] = liver-stage malaria parasite load reduction – cell-based, known kinase inhibitor set, luminescence, hepatoma host viability (AID 624392); conditions: Plasmodium liver stage in hepatoma cells, luciferase luminescence, concentration not given here; liver cell % of control: measured here: host liver cell viability; parasite % of control: stronger effect = lower value;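 further: infected cells incubated roughly two days before readout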
[2] = compounds altering viability of human ES cells (AID 493140); conditions: human embryonic stem cell survival screen; stronger effect = higher value;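 further: cells exposed to compounds for four days before counting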
[3] = P. berghei load reduction in hepatocytes – cell-based, HepG2, luciferase luminescence, HepG2 viability, primary screen (AID 624349; in the data active means parasite load remaining mostly below about 12%, no sharp cut-off; inactive means mostly above about 10%;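 further: 100% = mean of DMSO negative control wells on the same plate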); conditions: P. berghei liver stage in HepG2, luciferase luminescence, concentration not given here; parasite load remaining: stronger effect = lower value; viability: measured here: HepG2 viability without parasites

O=C1NC(=O)C(=Cc2ccc(-c3ccc([N+](=O)[O-])cc3)o2)C(=O)N1
liver cell % of control [1]: 98%
parasite % of control [1]: 117% (inactive)

C=C[C@@H]1CN2CCC1C[C@@H]2[C@H](O)c1ccnc2ccccc12 (some centres not stated)
survival [2]: 3.33 (inactive)
parasite load remaining [3]: 71% (inactive)
viability [3]: 77.6%

N/C(=N\[N+](=O)[O-])N/N=C\c1ccc(-c2cccc([N+](=O)[O-])c2)o1
parasite load remaining [3]: 33.3% (inactive)
viability [3]: 91.9%

CN[C@@H]1CC2(C)OC([C@@H]1OC)n1c3ccccc3c3c4c(c5c6ccccc6n2c5c31)C(=O)NC4 (some centres not stated)
survival [2]: 0.333 (inactive)

CC(C)C(C(=O)OC(C#N)c1cccc(Oc2ccccc2)c1)c1ccc(Cl)cc1 (configuration not stated)
survival [2]: 79 (inactive)

O=C1NC(=O)C(=Cc2ccc(-c3ccc(Cl)cc3)o2)C(=O)N1
liver cell % of control [1]: 87%
parasite % of control [1]: 167% (inactive)

N#CC(C#N)=Cc1cc(O)c(O)c([N+](=O)[O-])c1
survival [2]: 100 (inactive)

O=c1cccc2n1CC1CNC[C@@H]2C1
survival [2]: 9 (inactive)
parasite load remaining [3]: 70.3% (inactive)
viability [3]: 77.8%

CN1C2CCC1CC(OC1c3ccccc3CCc3ccccc31)C2 (configuration not stated)
survival [2]: 0.75 (inactive)

O=C1NC(=O)C(=Cc2ccc(-c3ccc(F)cc3O)o2)C(=O)N1
liver cell % of control [1]: 100%
parasite % of control [1]: 87.6% (inactive)

CC/C=C\C[C@@H](/C=C/C=C\C/C=C\C/C=C\CCCC(=O)O)OO
survival [2]: 90.4 (inactive)

C[C@@H](N)[C@H](O)c1ccccc1
survival [2]: 4.42 (inactive)
parasite load remaining [3]: 62.7% (inactive)
viability [3]: 76%

From PubChem BioAssay
